KB-V1 MDR tox: qHTS assay for MDR1-selective chemotherapeutics: Primary screen using the drug-selected MDR subline cells KB-V1; Potency, µM (highest dose often 46.1 µM), usual class: cytotoxic; AID 1347076, 2019; hit rate 3.4% among 400,000; KB-V1 MDR cells viability, CellTiter-Glo, 72 h; note: % is set by controls: 0 for no effect and ±100 for the full control effect; nearly all actives have a fitted effect of over 60% in size
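Luminescent ATP read-out (CellTiter-Glo, 10 min) measures survival of drug-selected KB-V1 MDR cells after 72 h, 37 degrees C compound exposure. Medium: phenol-red-free DMEM, 10% FBS. Values from fitted concentration-response curves.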
HT1080NT lethal: qHTS for induction of synthetic lethality in tumor cells producing 2HG: qHTS for the HT-1080-NT fibrosarcoma cell line; AID 686970, 2013; Potency, µM (top dose mostly 46.1 µM), for the others: at the highest dose activity, negative = less viability, hits mostly cytotoxic; HT-1080-NT fibrosarcoma viability, CellTiter-Glo ATP luminescence, 48 h; hit rate 1.6% among 360,000;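 note: NT is the 2HG producing partner of a matched IDH1 knockdown line; 0% = DMSO-treated cells and -100% = media-only wells without cells; nearly all actives have a fitted effect of over 55% in size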
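Viability by CellTiter-Glo luminescence after 48 h compound exposure at 37C of HT-1080-NT cells (750/well, RPMI, 5% FBS). % activity scaled between DMSO wells and medium-only wells, then curve-fitted and categorized by curve class.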
MCF10A rereplic: A quantitative high throughput screen for small molecules that induce DNA re-replication in MCF 10a normal breast cells; MCF 10A DNA re-replication, Hoechst nuclear intensity, 48 h; Potency, µM (titrated, usually from 46.1 µM), inactives show at the top dose activity, positive = re-replication, usual class: activators; hit rate 2.9% among 350,000; AID 624296, 2012; note: % of control where 0% means no effect; nearly all actives have a fitted effect of over 50% in size
SW480 rereplic: A quantitative high throughput screen for small molecules that induce DNA re-replication in SW480 colon adenocarcinoma cells | SW480 DNA re-replication, Hoechst DNA content imaging, 48 h | Potency, µM (doses to about 46.1 µM), inactives show at the highest dose re-replication activation, hits mostly activators | hit rate 1.8% among 340,000 | AID 624297, 2012; note: % of control where 0% means no effect; nearly all actives have a fitted effect of over 55% in size
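Readout is total intensity of Hoechst-stained nuclei, excited at 405 nm and collected at 500-530 nm. Compound treatment lasted 48 hr at 37 C in 5% CO2 before staining.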
HT1080 IDH1KD tx: qHTS for induction of synthetic lethality in tumor cells producing 2HG: qHTS for the HT-1080-IDH1KD cell line; HT-1080 IDH1 knockdown viability, ATP luminescence, 48 h; Potency, µM (series often up to 46.1 µM), for the others: top-dose activity, negative = toxicity, most hits filed as cytotoxic; hit rate 2% among 360,000;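 note: 0% = DMSO wells and -100% = cell-free medium wells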
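Using the IDH1-knockdown HT-1080 line run in the same batch and compound series as the NT line, viability after 48 h at 37 °C was determined by CellTiter-Glo luminescence and expressed as % activity.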
KB-3-1 tox: qHTS assay for MDR1-selective chemotherapeutics: Primary screen using the parental adenocarcinoma cell KB-3-1 | Potency, µM (series often up to 46.1 µM), hits mostly cytotoxic | hit rate 1.4% among 400,000 | KB-3-1 viability, CellTiter-Glo ATP luminescence, 72 h; note: % is set by controls: 0 for no effect and ±100 for the full control effect; nearly all actives have a fitted effect of over 60% in size
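Cytotoxicity in the drug-sensitive parental line KB-3-1 was scored as loss of CellTiter-Glo luminescence following 72 h incubation with compound. Values come from curve fitting of normalized concentration-response data.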
* = called active by the depositor; i = inactive; ? = inconclusive; . = no result given; [ ] = another dose, or the depositor's remark. Most compounds without a hit are left out; they make up all but 7.9% or so of the library. Calls come from the whole dose curve; as a rule, active = well fitted curve in the direction sought with a large enough effect; inconclusive = small, poorly fitted or top-dose-only effect, or another doubt; inactive = no such curve, though single readings can be large; an effect the other way counts as inactive or inconclusive. Potency is the fitted concentration of half-maximal effect.

SMILES | KB-V1 MDR tox | HT1080NT lethal | MCF10A rereplic | SW480 rereplic | HT1080 IDH1KD tx | KB-3-1 tox
COc1ccc(-c2csc(N3CCN(C(=O)c4ccccc4)CC3)n2)cc1 | 16µM* | 5% | ? | -6% | 0% | i
O=C(Nc1ccc2ccccc2c1)c1cn(-c2ccccc2)nc1-c1cccs1 | 18µM* | ? | 15% | 4% | -18% | i
CC(CCc1ccc(O)cc1)NC(c1ccccc1)c1ccc(Cl)cc1 (centres undefined) | i | 10µM* | 16µM* | ? | 7.3µM* | i
CC1CCCCN1Cc1nc2c(c(=O)n(C)c(=O)n2C)n1Cc1ccc(Br)cc1 (centres undefined) | i | . | . | . | . | i
CCOC(=O)N1CCC(Nc2nc3ccccc3nc2NS(=O)(=O)c2ccc(Cl)cc2)CC1 | 15µM* | -19% | 0% | 9% | -7% | ?
CC1(C)CC(=O)C(N=Nc2cc(C(F)(F)F)ccc2Cl)=C(O)C1 | i | 4% | 0.52µM* | -18% | 4% | i
O=C(N[C@@H](Cc1ccccc1)C(=O)N1CCC2(CC1)NCCc1[nH]cnc12)c1cccc(F)c1 | ? | ? | 10% | ? | -18% | ?
COc1ccc(NC(=O)CCNC(=O)c2ccco2)cc1OC | i | 13% | 0% | -5% | 13% | i
COCc1cc([C@@H]2C[C@H]3CN(c4ccccc4)C(=O)[C@]34CCCN24)ccc1OC | i | 11% | -10% | 1% | 0% | i
COc1cc(CN2CCCC(N3CCN(c4ccc(F)cc4)CC3)C2)ccc1F (centres undefined) | i | 1% | 3% | -12% | 0% | i
Cc1ccc(S(=O)(=O)c2c(N)n(CCC(C)C)c3nc4ccccc4nc23)cc1 | 13µM* | ? | ? | 16µM* | ? | ?
CCc1cnc(Nc2nc(C(N)c3ccccc3Cl)cs2)nc1 (centres undefined) | ? | -22% | . | . | -1% | i
COc1cccc(NC(=O)/C=C/c2ccccc2[N+](=O)[O-])c1 | ? | -17% | -4% | -7% | -21% | ?
CCCOc1ccc(CSCCNC(=S)Nc2ccccc2)cc1 | ? | -8% | ? | 15% | -24% | i
CC[n+]1ccc(/C=C/c2ccc(N(C)C)cc2)c2ccccc21 | i | ? | 4% | -39% | 1.3µM* | 1.2µM*
COc1cccc(C(=O)Nc2c3c(nc4c2CCC4)CCCC3)c1 | 15µM* | 0% | 8% | 1% | 8% | i
CCOC(=O)c1ccc(NC(=O)CSc2cc(=O)n(CC)c3ccccc23)cc1 | i | . | . | . | . | i
CC1CCCCN1C(=S)Nc1ccc(S(=O)(=O)N2CCCCC2)cc1 (centres undefined) | i | 2% | . | . | -7% | i
N#Cc1cn(-c2ccccc2)nc1-c1ccc2c(c1)OCCO2 | i | 12% | 10µM* | -3% | 10% | i
Cc1ccc(-c2nc3ccccc3c(=O)n2Cc2ccccc2)cc1 | 13µM* | 7% | ? | 0% | 5% | i
Cc1ccc(NC(=O)COc2ccc(/C=C3/SC(=Nc4ccccc4)N(Cc4cccnc4)C3=O)cc2)cc1 | 16µM* | 7% | ? | ? | 7% | ?
Cc1cccc2cc(CN(CCN(C)C)C(=S)Nc3ccccc3)c(=O)[nH]c12 | 23µM* | -13% | 8% | ? | -20% | i
COc1ccc2nc(NCCO)[nH]c2c1 | i | -3% | -18% | 2% | -1% | i
